Compound activity from PubChem BioAssay.
PABP FP inh = PABP-poly(A) binding inhibition | PABP-poly(A) RNA binding, fluorescence polarization | 290,000 compounds, 1% hits | AID 2014 | inhibition, % at 35 µM | P11940;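 also: calls also rest on retests at 20 µM and on dose response follow-up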
eIF4H inh = inhibitors of RNA binding by human eIF4H | Q15056 | eIF4H fluorescence polarization binding assay | inhibition, % at 35 µM | 290,000 compounds, 0.94% hits;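 also: calls also rest on retests at 20 µM and on dose response follow-up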
PHOSPHO1 block = blocks human PHOSPHO1 phosphatase activity; Q8TCT1; recombinant PHOSPHO1, absorbance phosphatase assay; inhibition, % at 13.3 µM; 290,000 compounds, 1.1% hits; AID 1565; in the data active = inhibition above about 60%
Target sequence (Q8TCT1 whole entry, looked up): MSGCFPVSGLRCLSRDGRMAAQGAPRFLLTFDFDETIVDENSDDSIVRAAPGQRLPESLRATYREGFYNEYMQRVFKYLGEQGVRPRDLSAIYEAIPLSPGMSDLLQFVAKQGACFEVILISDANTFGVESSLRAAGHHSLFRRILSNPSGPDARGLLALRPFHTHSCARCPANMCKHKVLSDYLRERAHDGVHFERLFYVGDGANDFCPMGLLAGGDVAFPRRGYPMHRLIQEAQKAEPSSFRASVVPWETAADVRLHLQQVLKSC
CRFBP-R2 block = CRF-BP/CRF-R2 complex antagonism; HEK293 CRF-R2/CRF-BP, CRF-induced calcium fluorescence; inhibition, % at 11.8 µM; 350,000 compounds, 0.59% hits;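 active = inhibition of the ligand-induced calcium signal above about 50% at the single tested concentration, limit read from the data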
PABP1 MLLE inh = blocks PAM2 peptide binding to the PABP1 MLLE domain | GST-MLLE / FITC-PAM2 fluorescence polarization | inhibition, % at 20 µM | P11940 | AID 588489 | 360,000 compounds, 0.36% hits; in the data active = inhibition above about 35%, passing the limit was not always enough;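 also: plate controls were DMSO wells with GST-MLLE for no effect and wells lacking GST-MLLE protein for full effect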
* = called active by the depositor. The list is not random: actives were taken first. Their share in the collection is about 2.6%. Unless noted, no rule for the calls is given here.

For Cc1ccc(O)c(NC(=O)c2ccc3c(c2)C(=O)N(Cc2cccnc2)C3=O)c1 the results were PABP FP inh 1.0, eIF4H inh -4.7, PHOSPHO1 block 62.8*, CRFBP-R2 block 2.7 and PABP1 MLLE inh -17.2.
CCOC(=O)c1c(C)n(OCc2ccccc2)c2ccc3nonc3c12 was read as PABP FP inh 8.4, eIF4H inh 13.9, PHOSPHO1 block 21.6, CRFBP-R2 block 52.7* and PABP1 MLLE inh 0.3.
For COc1cc(CCNC(=O)c2ccccc2NC(=O)C2=C(C)OCCS2)cc(OC)c1OC the results were PABP FP inh 1.4, eIF4H inh 4.1, PHOSPHO1 block 63.6*, CRFBP-R2 block -4.9 and PABP1 MLLE inh 10.5.
Cc1cc(OCC(=O)C(C)(C)C)c2c(C)c(C)c(=O)oc2c1 was read as PABP FP inh -0.4, eIF4H inh -12.2, PHOSPHO1 block -18.3, CRFBP-R2 block 108.6* and PABP1 MLLE inh 4.7.
`O=C(Cc1cccc2ccccc12)NC(NC(=S)Nc1ccccc1Cl)C(Cl)(Cl)Cl` (stereo not drawn) gave PABP FP inh -9.8, eIF4H inh -7.1, PHOSPHO1 block -12.2, CRFBP-R2 block 3.9 and PABP1 MLLE inh 45.9*.
`CC(=O)c1c(N2CCN(Cc3ccccc3)CC2)nc(=S)n(-c2ccccc2)c1C` gave PABP FP inh active, eIF4H inh 53.7*, PHOSPHO1 block 4.4, CRFBP-R2 block 4.8 and PABP1 MLLE inh -7.7.
Screening CCCCc1c(O)nc(SCC(=O)c2ccccc2)[nH]c1=O returned PABP FP inh 6.8, eIF4H inh -1.0, PHOSPHO1 block 14.0, CRFBP-R2 block 4.2 and PABP1 MLLE inh 38.9*.
Screening CC(=O)Nc1ccc(S(=O)(=O)N[C@@H](C)C(=O)OCC(=O)Nc2ccc3c(c2)OCCO3)cc1 returned CRFBP-R2 block -1.7 and PABP1 MLLE inh 5.9.
Screening CN(C)CCCNC(=O)C[C@H]1C[C@H](C(=O)N2CCOCC2)[C@@]2(C)c3[nH]c4ccc(Cl)cc4c3CCN2C1=O returned CRFBP-R2 block 95.4* and PABP1 MLLE inh 10.8.
Screening Cc1ccccc1CNC(=O)Nc1cccs1 returned PABP FP inh 6.8, eIF4H inh 3.0, PHOSPHO1 block -51.6, CRFBP-R2 block 53.0* and PABP1 MLLE inh 8.3.
Cc1ccc(C)c(NC(=O)c2ccc3ccccc3n2)c1 was read as PABP FP inh 7.5, eIF4H inh -0.8, PHOSPHO1 block 4.6, CRFBP-R2 block -2.2 and PABP1 MLLE inh 7.8.
COc1cccc(N=Cc2ccc(O)cc2O)c1 was read as PABP FP inh inconclusive, eIF4H inh inconclusive, PHOSPHO1 block -16.0, CRFBP-R2 block -5.5 and PABP1 MLLE inh -27.6.
`CCOc1ccc(N2CC(C(=O)Nc3cccc(S(=O)(=O)N4CCOCC4)c3)CC2=O)cc1` (stereo not drawn) gave CRFBP-R2 block -19.6 and PABP1 MLLE inh -3.3.
Screening CCCNC(=O)C1(C)CCCN(CCC(=O)c2ccccc2)C1 (stereo not drawn) returned PABP1 MLLE inh 25.1.
Screening O=C(CN1C(=O)/C(=C/c2ccco2)SC1=S)Nc1ccc(O)c(C(=O)O)c1 returned PABP FP inh 68.9*, eIF4H inh 81.2*, PHOSPHO1 block 1.5, CRFBP-R2 block -6.5 and PABP1 MLLE inh -15.4.
Screening NC(=S)NN=Cc1c[nH]c2nccnc12 returned CRFBP-R2 block -20.5 and PABP1 MLLE inh -18.9.
Screening COc1ccc(Cl)cc1NC(=O)C1(c2cccs2)CCOCC1 returned PABP FP inh 21.5, eIF4H inh -9.0, PHOSPHO1 block -2.4, CRFBP-R2 block 10.7 and PABP1 MLLE inh 13.0.
`COc1ccc(OC)c(C2CC(=O)N3CN(c4ccccc4F)CSC3=C2C#N)c1` (stereo not drawn) gave PABP FP inh 25.4, eIF4H inh 17.4, PHOSPHO1 block 85.7*, CRFBP-R2 block -21.6 and PABP1 MLLE inh -1.9.
Screening CCCn1c(C)cc(C(=O)CN2C(=O)c3cccc(N)c3C2=O)c1C returned PABP FP inh 94.6*, eIF4H inh 85.4*, PHOSPHO1 block -3.8, CRFBP-R2 block -1.5 and PABP1 MLLE inh 12.1.
COc1ccccc1NS(=O)(=O)c1cccc(C(=O)N2CCCCCC2)c1 was read as CRFBP-R2 block 6.2 and PABP1 MLLE inh 2.0.
For CCOC(=O)CNc1c(-c2ccccc2)nc2ccc(Cl)cn12 the results were PABP FP inh -15.0, eIF4H inh -10.3, PHOSPHO1 block 23.4, CRFBP-R2 block -8.3 and PABP1 MLLE inh -4.7.
Screening C=CCNc1nc2cc(-c3cccc(Cl)c3)sc2c(=O)n1C returned PABP1 MLLE inh 9.2.
`CC(C)N(C(=O)Nc1ccc2nsnc2c1)C(C)C` gave PABP FP inh 83.4*, eIF4H inh 101.1*, PHOSPHO1 block 10.5 and CRFBP-R2 block 12.5.
`CCOC(=O)c1nnc(-c2ccccc2)nc1N1CC(C)OC(C)C1` (stereo not drawn) gave PABP FP inh -5.0, eIF4H inh 8.7, PHOSPHO1 block 52.8, CRFBP-R2 block 55.9* and PABP1 MLLE inh 10.2.
Screening Cc1ccc(-c2csc3ncn(CC#N)c(=O)c23)cc1 returned PABP FP inh 41.3, eIF4H inh 38.7, PHOSPHO1 block 9.5, CRFBP-R2 block 0.8 and PABP1 MLLE inh -18.5.
O=[N+]([O-])c1cccc(COc2ccc(CN3CCOCC3)cc2)c1 was read as CRFBP-R2 block 81.7* and PABP1 MLLE inh -9.6.
`CC1CCN(S(=O)(=O)c2ccc(C(=O)N3CCN(c4ccccc4F)CC3)cc2)CC1` gave PABP FP inh 3.7, eIF4H inh -7.4, PHOSPHO1 block 60.1*, CRFBP-R2 block -69.3 and PABP1 MLLE inh -3.3.
`COC(=O)C1=C(C(=O)OC)C(c2ccccc2O)c2sc(=O)[nH]c2S1` (stereo not drawn) gave PABP FP inh 1.9, eIF4H inh -3.6, PHOSPHO1 block 2.5, CRFBP-R2 block -33.0 and PABP1 MLLE inh 45.5*.
Screening CCOC(=O)c1ccc(NC(=O)c2nc[nH]c2C(=O)N[C@@H](C)CO)cc1 returned CRFBP-R2 block -12.4 and PABP1 MLLE inh -4.1.
`CCCc1nc2ccc(C)cn2c1Cc1ccsc1` gave PABP1 MLLE inh 0.7.
O=C(c1ccco1)N1CCN(C(=O)c2cc(-c3ccncc3)nc3ccc(Br)cc23)CC1 was read as CRFBP-R2 block -13.4 and PABP1 MLLE inh -45.1.
Screening CCOC(=O)CSc1nc2sc3c(c2c(=O)[nH]1)CC(C)(CC)OC3 (stereo not drawn) returned PABP FP inh 3.0, eIF4H inh -0.6, PHOSPHO1 block 81.0*, CRFBP-R2 block 6.8 and PABP1 MLLE inh 2.8.
Screening COc1ccc(-c2cn(CCc3c[nH]c4ccccc34)nn2)cc1 returned PABP FP inh 3.3, eIF4H inh -3.3, PHOSPHO1 block 4.0, CRFBP-R2 block 3.0 and PABP1 MLLE inh -10.5.
O=C(NCC(O)c1nc2ccccc2[nH]1)c1cc([N+](=O)[O-])ccc1F (stereo not drawn) was read as PABP1 MLLE inh -16.7.
